# Assay results: the supplement of paper PMC11219838
# Columns and labels:
# Conditions in all cases: 60 µM; 5 days; temperature: 20 °C
# Meloidogyne hapla J2 = test: proportion of mobile M. hapla J2 relative to DMSO control (fraction of DMSO control); higher = more viable, less nematicidal, active = 0.7 or less
# Procedure, shortened: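 Two biological replicates were run and averaged, each on 96-well plates in which about 25 M. hapla J2 sat in distilled water per well. Compound was pinned in to give 60 µM final and 0.6% v/v DMSO, and the sealed plates were shaken at 200 rpm and 20 °C for 5 days before 2 µL 1 M NaOH was added. Mobility was scored microscopically and divided by the mean from the plate's DMSO-only wells, of which there were eight.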
# [1] = test system: Caenorhabditis elegans dauer (daf-2(e1370)); test: proportion of mobile C. elegans dauer larvae relative to DMSO control (fraction of DMSO control); higher = more viable, less nematicidal, active = 0.63 or less; extreme values may be limits of the assay
# Procedure, shortened: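 Synchronized C. elegans daf-2(e1370) larvae were held at 25 °C for 48 h on MYOB plates with E. coli OP50 to form dauers, and about 20 dauers were added per 96-well well in liquid NGM. Compound was pinned to 60 µM final (0.6% v/v DMSO), and sealed plates were shaken at 200 rpm for 5 days at 20 °C. The proportion of mobile worms was scored under a dissection microscope relative to DMSO controls and averaged over two biological replicates.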
# Ditylenchus dipsaci = test: proportion of mobile D. dipsaci (mixed stage) relative to DMSO control (fraction of DMSO control); higher = more viable, less nematicidal, active = 0.86 or less; extreme values may be limits of the assay
# Procedure, shortened: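 The worms, D. dipsaci raised on pea plants in Gamborg B-5 agar, were recovered through a filter funnel into water. Each well of a 96-well plate then held about 20 of them in distilled water plus pinned compound at 60 µM final (0.6% v/v DMSO), and the sealed plates were shaken at 200 rpm at 20 °C for 5 days. Following addition of 2 µL 1 M NaOH, mobile worms were counted by microscopy, and mobility was expressed against DMSO controls as the average of two biological replicates.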
Compound,proportion of mobile M. hapla J2 (Meloidogyne hapla J2),proportion of mobile C. elegans dauer larvae [1],proportion of mobile D. dipsaci (Ditylenchus dipsaci)
COc1ccc(-c2nnc(SCC(=O)c3ccc4ccccc4c3)o2)cc1,1.03 (inactive),1 (inactive),1 (inactive)
COc1ccc(-c2noc(-c3ccc(C)cc3Cl)n2)cc1,0.969 (inactive),1 (inactive),1 (inactive)
Cc1ccc(SCc2nc(-c3cccnc3)no2)cc1,1.1 (inactive),0.75 (inactive),
COc1ccc(-c2nnc(SCC(=O)OCc3ccccc3)o2)cc1,0.953 (inactive),1 (inactive),1 (inactive)
Brc1ccccc1-c1nc(-c2ccccc2)no1,1.04 (inactive),0.676 (inactive),1 (inactive)
Cc1ccc(-c2nc(-c3ccccc3Cl)no2)c(Cl)c1,0.942 (inactive),1 (inactive),1 (inactive)
c1ccc(CSc2nnc(-c3cccnc3)o2)cc1,0.391 (active),1 (inactive),1 (inactive)
COc1ccc(Cl)cc1-c1noc(-c2ccccc2C)n1,0.93 (inactive),1 (inactive),1 (inactive)
Clc1ccc(OCc2nc(-c3cccs3)no2)cc1,0.923 (inactive),1 (inactive),1 (inactive)
COc1nc(-c2ccccc2)ccc1-c1noc(-c2ccco2)n1,0.685 (active),1 (inactive),1 (inactive)
Brc1ccc(OCc2nc(-c3ccc4c(c3)OCO4)no2)cc1,0.943 (inactive),1 (inactive),1 (inactive)
Clc1ccc(OCc2nc(-c3ccc(Br)o3)no2)cc1,0.945 (inactive),1 (inactive),1 (inactive)
COc1ccc(Cl)cc1-c1noc(COc2ccc(Cl)cc2)n1,0.964 (inactive),1 (inactive),1 (inactive)
